The nature of assay [1]: TOX21_p53_BLA_p2_viability: Viability Assessment in the Tox21 HCT-116 p53 Agonism Beta-lactamase Assay, Phase 2 (AID 2283591).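 Note: compound exposure lasted 16 h at 37 °C; actives lower the ATP signal meaning cytotoxicity.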 The procedure, abridged:
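Cytotoxicity readout: CellTiter-Glo ATP luminescence, 30 min at room temperature, after the beta-lactamase read. Cells were HCT116 exposed 16 h at 37C to compounds pin-transferred at 217-fold dilution from DMSO stocks.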

A short description of assay [2]: TOX21_p53_BLA_p3_viability: Viability Assessment in the Tox21 HCT-116 p53 Agonism Beta-lactamase Assay, Phase 3 (AID 2283593).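 Note: cells exposed to compound for 16 h before reading.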 The procedure, abridged:
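Cellular ATP was quantified by CellTiter-Glo luminescence, read after 30 min at room temperature. Beforehand, HCT116 cells (4000/well) received compound 5 h post-seeding, 217-fold diluted from DMSO, then incubated 16 h at 37C.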

The target of assay [3] is Cellular tumor antigen p53 (Homo sapiens) (UniProt P04637). Description: TOX21_p53_BLA_p3_ratio: Tox21 HCT-116 p53 Agonism Beta-lactamase Assay, Ratio, Phase 3 (AID 2283596). In outline:
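HCT116 p53-bla cells (4000/well) given compound in DMSO (217-fold dilution) after 5 h, incubated 16 h at 37C. CCF4-AM substrate 2 h at room temperature; 460/530 nm emission ratio, gain fitted against DMSO.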

Assay [4] can be described thus: TOX21_p53_BLA_p4_viability: Viability Assessment in the Tox21 HCT-116 p53 Agonism Beta-lactamase Assay, Phase 4 (AID 2283597).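 Note: hits lower the luminescence signal meaning cytotoxicity.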 In outline: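 HCT-116 p53-bla cells, 4000/well, dosed after 5 h attachment and incubated 16 h at 37 °C, 5% CO2. Viability from CellTiter-Glo ATP luminescence after 30 min at room temperature, taken after the beta-lactamase read; loss of signal indicates cytotoxicity.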

In assay [5] the target is Cellular tumor antigen p53 (Homo sapiens) (UniProt P04637). Description: TOX21_p53_BLA_p5_ratio: Tox21 HCT-116 p53 Agonism Beta-lactamase Assay, Ratio, Phase 5 (AID 2283599). In outline:
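Beta-lactamase reporter ratio (blue 460 nm over green 530 nm, 405 nm excitation) after 2 h CCF4-AM loading, in HCT-116 cells exposed 16 h at 37 C to compounds pinned at 217-fold dilution. Increases relative to DMSO baseline scored.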

Assay [6] is described as follows: TOX21_p53_BLA_p5_viability: Viability Assessment in the Tox21 HCT-116 p53 Agonism Beta-lactamase Assay, Phase 5 (AID 2283600). The procedure, abridged: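 HCT-116 p53 beta-lactamase reporter cells, 4000/well, were exposed to compound (pin transfer, 217-fold dilution) for 16 hours at 37C. Cellular ATP was read by CellTiter-Glo luminescence after 30 min at room temperature.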

In assay [7] the target is Cellular tumor antigen p53 (Homo sapiens) (UniProt P04637). Description: TOX21_p53_BLA_p4_ratio: Tox21 HCT-116 p53 Agonism Beta-lactamase Assay, Ratio, Phase 4 (AID 2283601). The procedure, abridged:
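Signal is the blue/green (460nm/530nm) ratio of cleaved versus uncleaved CCF4-AM substrate, read after 2 h substrate loading. Cells were HCT116 carrying the p53-responsive beta-lactamase reporter, dosed 16 h at 37C, 5% CO2; CellTiter-Glo measured in parallel.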

Assay [8] is described as follows: CCTE_Harrill_HTTr_Viability_MCF7: CCTE's 6-hour Cell Viability Assessment for the High-Throughput Transcriptomics (HTTr) Platform, in MCF-7 cells cultured in DMEM + 10% fetal bovine serum, Harrill Lab (AID 2284010; active = hit-call score of the fitted dose curve at least 0.9, where 1 is the maximum; inactive = score below 0.9). In outline: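 MCF-7 cells in DMEM + 10% FBS, 384-well, exposed 6 h to an eight-point dilution series. Membrane integrity scored by high-content imaging of propidium iodide exclusion; bidirectional fit versus DMSO.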

Assay [9] in a line: CCTE_Harrill_HTTr_Apoptosis_MCF7: CCTE's 6-hour Apoptosis Assessment for the High-Throughput Transcriptomics (HTTr) Platform, in MCF-7 cells cultured in DMEM + 10% fetal bovine serum, Harrill Lab (AID 2284011; active = hit-call score of the fitted dose curve at least 0.9, where 1 is the maximum; inactive = score below 0.9). In outline: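 MCF-7 cells in DMEM + 10% FBS exposed 6 h to chemicals over an eight-point dilution series. Caspase-3/7 activation imaged by high-content CellEvent Green staining; fitted bidirectionally versus DMSO.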

Inconclusive results are not listed. Activity calls are given as the source filed them. Rule for the calls, unless noted: active = hit-call score of the fitted dose curve at least 0.9, where 1 is the maximum; inconclusive = response in the unintended direction; inactive = score below 0.9.

Chain of Cellular tumor antigen p53 (Homo sapiens) (P04637 whole entry, looked up): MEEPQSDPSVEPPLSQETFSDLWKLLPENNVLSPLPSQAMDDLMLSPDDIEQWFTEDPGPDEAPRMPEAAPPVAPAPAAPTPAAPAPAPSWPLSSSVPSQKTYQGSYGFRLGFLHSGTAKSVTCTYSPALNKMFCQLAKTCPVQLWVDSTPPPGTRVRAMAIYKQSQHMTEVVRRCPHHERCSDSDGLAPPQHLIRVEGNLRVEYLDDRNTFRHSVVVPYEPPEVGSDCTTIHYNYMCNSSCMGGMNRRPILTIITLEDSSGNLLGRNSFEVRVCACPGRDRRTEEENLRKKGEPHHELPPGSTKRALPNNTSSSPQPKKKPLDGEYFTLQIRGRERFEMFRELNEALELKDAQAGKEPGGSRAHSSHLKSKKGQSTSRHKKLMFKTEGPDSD

With `N#CCc1ccccc1`, the result in assay [1], in [2], in assay [3], in assay [4], in assay [5] and in assay [6] was inactive. Also, the result in [7] was inactive.
Consider `C=CC(C)=O`, for which the outcome in assay [1], in assay [2], in assay [3], in assay [5], in assay [6] and in [7] was inactive.
Regarding `CCC1(CC)C(=O)C=CNC1=O`, the result in [1], in assay [3], in [4], in [5], in assay [6] and in [7] was inactive.
In the case of `C#CCOC(C(=O)OCCN(C)C)(c1ccccc1)c1ccccc1`, the call in [1], in [2], in [6] and in assay [7] was inactive.
In the case of `CCCCCCCC(=O)Cl`, the result in [1], in assay [2], in assay [5], in assay [6] and in assay [7] was inactive.
Take `O=[N+]([O-])c1ccccc1-c1ccccc1`: the outcome in assay [1], in assay [3], in assay [5] and in [6] was inactive.
On to `[Cl-].[Cl-].[Cl-].[Fe+3]`, for which the outcome in assay [1], in assay [2], in assay [4], in [8] and in [9] was inactive.
Turning to `O=C(NC(=O)c1ccccc1Cl)Nc1ccc(OC(F)(F)F)cc1`, the outcome in assay [1], in assay [2], in assay [5], in [6] and in [7] was inactive.
`Cc1cc(C)cc(C(=O)OC2C[C@H]3CC[C@@H](C2)N3C)c1` (stereo not given in full): the outcome in assay [1], in assay [2], in assay [4], in assay [6] and in [7] was inactive.
For the molecule `CCCCCCCCP(=O)(O)O`, the molecule was classed as inactive in assay [1], in assay [3] and in assay [7].
As for `NC1=NC(=O)C(c2ccccc2)O1` (stereo not given), the molecule was called inactive in [1], in assay [3], in assay [6] and in assay [7].
Consider `CC(C)OS(C)(=O)=O`, for which the result in assay [1], in assay [2] and in assay [5] was inactive.
With `O=[N+]([O-])c1cc(Cl)c(Cl)c(Cl)c1`, the molecule was called inactive in assay [1], in assay [3], in [5] and in assay [6].
Broadly, the AC50 is the midpoint of the concentration-response curve, whichever way the signal moves. Consider `[O]=[Cr](=[O])([OH])[O][Cr](=[O])(=[O])[OH]`, for which the AC50 was 15.1 µM (active) [middle of 4 runs] in assay [1]; 11.4 µM (active) [middle of 4 runs] in assay [2]; 13.2 µM (active) [middle of 4 runs] in assay [5]; 28.1 µM (active) [middle of 4 runs] in assay [6]; 13.6 µM (active) [middle of 4 runs] in assay [7].
Turning to `CC1NCCOC1c1ccccc1` (stereo not given), the outcome in assay [1], in assay [3], in assay [6] and in assay [7] was inactive.
Consider `Cc1nnc2n1-c1ccc(Cl)cc1C(c1ccccc1)=NC2`, for which the result in assay [1], in assay [3], in assay [4], in assay [5] and in assay [7] was inactive.
With `CC=C(CC)C(=O)NC(N)=O`, the result in [1], in assay [2], in [4], in assay [6] and in assay [7] was inactive.
With `CCOC(=O)c1cn2nc(OP(=S)(OCC)OCC)cc2nc1C`, the molecule was called inactive in [1], in [2], in assay [4], in [6] and in [7].

For the origin of these results see PubChem BioAssay (EPA / NIEHS).
